PTHR1 agonist = PTHR1 (human) receptor agonism | 410,000 tested, 0.075% active | Q03431 | AID 743266 | Potency, µM (doses to about 115 µM), most hits filed as activators | HEK293 GP2 PTHR1 cells, GloSensor cAMP luminescence, 1 h; note: nearly all actives have a fitted effect of over 55% in size
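HEK-293-derived GP2 cells expressing PTHR1 and a GloSensor cAMP reporter, 3,000/well, plated overnight, given luciferin plus IBMX (each 0.5 mM as added) for 1 h at 37 °C, then compound for 1 h at 37 °C. Luminescence was read after 15 min at room temperature.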
RGS4 inh = human RGS4 inhibition; Transcreener GDP fluorescence polarization, RGS4-accelerated GTP hydrolysis; Potency, µM (top dose mostly 114 µM), most hits filed as inhibitors; 390,000 tested, 0.039% active; AID 504845; note: nearly all actives have a fitted effect of over 75% in size
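MLSMR compounds (23 nl, pin-transferred) preincubated 10 min at room temperature with a 500nM (2x) first reagent, then RGS4 at 900nM (2x) plus Transcreener GDP mix added; fluorescence polarization (620/688 nm) read before and after 90 min at 30 °C.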
KAT2A inh = inhibitors of human GCN5L2 histone acetyltransferase | Q92830 | AID 504327 | GCN5L2 HAT assay, ThioGlo1 CoA-SH fluorescence | 390,000 tested, 0.21% active | Potency, µM (titrated, usually from 58.9 µM), most hits filed as inhibitors
Target sequence (Q92830 whole entry, looked up): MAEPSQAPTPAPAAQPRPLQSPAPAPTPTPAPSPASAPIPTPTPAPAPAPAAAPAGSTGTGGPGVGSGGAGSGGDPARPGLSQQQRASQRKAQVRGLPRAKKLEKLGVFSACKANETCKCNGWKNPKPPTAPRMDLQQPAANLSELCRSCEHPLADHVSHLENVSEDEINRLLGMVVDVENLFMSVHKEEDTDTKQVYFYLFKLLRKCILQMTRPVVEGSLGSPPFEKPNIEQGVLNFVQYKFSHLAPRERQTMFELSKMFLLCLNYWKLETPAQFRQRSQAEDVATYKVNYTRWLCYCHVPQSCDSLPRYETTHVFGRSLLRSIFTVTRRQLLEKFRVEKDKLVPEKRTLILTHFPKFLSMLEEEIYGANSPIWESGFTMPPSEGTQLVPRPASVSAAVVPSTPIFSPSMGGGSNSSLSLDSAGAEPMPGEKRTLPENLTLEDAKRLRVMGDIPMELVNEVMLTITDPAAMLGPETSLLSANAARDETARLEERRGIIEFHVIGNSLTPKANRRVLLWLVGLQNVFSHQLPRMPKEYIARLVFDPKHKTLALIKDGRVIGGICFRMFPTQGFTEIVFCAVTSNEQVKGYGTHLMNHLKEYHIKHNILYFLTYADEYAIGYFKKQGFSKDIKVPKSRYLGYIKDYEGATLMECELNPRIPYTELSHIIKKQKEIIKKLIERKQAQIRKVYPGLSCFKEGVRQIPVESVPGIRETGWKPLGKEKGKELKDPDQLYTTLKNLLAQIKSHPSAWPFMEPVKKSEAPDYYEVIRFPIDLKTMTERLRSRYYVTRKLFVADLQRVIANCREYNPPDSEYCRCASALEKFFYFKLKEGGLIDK
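GCN5L2 (20nM final) in 50mM HEPES, 0.1mM EDTA pH 7.5, 0.01% Tween-20 was preincubated 15 min at room temperature with compound, then given ThioGlo1 (50uM), H3(1-25) peptide (75uM) and acetyl-CoA (70uM); CoA-thiol fluorescence (Ex340/Em540) was read at 0 and 20 min.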
GLP1R inv ag = GLP-1 receptor (human) inverse agonism; P43220; HEK293 GLP-1R CRE-luciferase, luminescence, 24 h; GLP-1R form is constitutively active; Potency, µM (highest dose often 38.3 µM), usual class: inhibitors; 410,000 tested, 1.6% active; AID 624417; note: nearly all actives have a fitted effect of over 55% in size
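Luminescence readout: a drop in cAMP-driven luciferase signal flags inverse agonism at a constitutively active GLP-1R stably expressed in HEK293. Compound exposure lasted 24 hr at 37 deg C, 5% CO2.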
GLP1R ag = GLP-1 receptor (human) agonism | HEK293 GLP-1R CRE-luciferase, luminescence, 4-6 h; cells express a hypersensitive GLP-1R form | Potency, µM (titrated, usually from 45.6 µM), usual class: activators | 380,000 tested, 0.007% active
GLP1R cytotox = cytotoxic in the GLP-1 receptor inverse agonist counter-screen; AID 624418; HEK293 cAMP-luciferase reporter cells, luminescence, 24 h; Potency, µM (doses to about 38.3 µM), usual class: inhibitors; 410,000 tested, 0.13% active;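 note: loss of luciferase light is scored as toxicity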
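1536-well qHTS counterscreen of the MLSMR; 200 cells/uL, 12 h pre-incubation, 23 nL cpd, 24 h at 37 deg C 5% CO2, luciferase detection reagent, 12 min RT, luminescence. Inhibition = undesired.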
Numbers stand for hits; [ ] = remark or other dose. An excerpt weighted towards active compounds, which were near 1.8% of everything screened. Calls come from the whole dose curve; as a rule, active = well fitted curve in the direction sought with a large enough effect; inconclusive = small, poorly fitted or top-dose-only effect, or another doubt; inactive = no such curve, though single readings can be large; an effect the other way counts as inactive or inconclusive.

How did Nc1c[n+](N2CCOCC2)no1 do in these assays?
KAT2A inh: inactive; GLP1R ag: inactive

How did CCOc1ccc(CN2CCC(C(=O)Nc3cccc(-c4ccn[nH]4)c3)CC2)cc1Cl do in these assays?
PTHR1 agonist: inactive; RGS4 inh: inactive; KAT2A inh: inactive; GLP1R inv ag: 10µM; GLP1R ag: inactive; GLP1R cytotox: inconclusive

What do the screens show for `COc1ccc2ccccc2c1CNCc1ccc(C)cc1`?
PTHR1 agonist: inactive; RGS4 inh: inactive; KAT2A inh: inactive; GLP1R inv ag: 10µM; GLP1R ag: inactive; GLP1R cytotox: inactive

How did Cn1c(NC(=O)c2ccccc2F)cc(=O)n(C)c1=O do in these assays?
PTHR1 agonist: inactive; RGS4 inh: inactive; KAT2A inh: inactive; GLP1R inv ag: inactive; GLP1R ag: inactive; GLP1R cytotox: inactive

Results for Cn1c2ccccc2c(=O)c2ccc(C#CC3(O)CCCCC3)cc21 ?
PTHR1 agonist: inactive; RGS4 inh: inactive; KAT2A inh: inactive; GLP1R inv ag: 7.94µM; GLP1R ag: inactive; GLP1R cytotox: inactive

Results for O=C(Nc1ccc2nc3n(c(=O)c2c1)CCCCC3)c1c(F)ccc([N+](=O)[O-])c1F ?
PTHR1 agonist: inactive; RGS4 inh: inconclusive; KAT2A inh: inactive; GLP1R inv ag: inconclusive; GLP1R ag: inactive; GLP1R cytotox: inconclusive

Results for CC1Nc2ncnc(N3CCN(c4ccccc4)CC3)c2N(Cc2ccc(Cl)cc2)C1=O (stereo not given) ?
PTHR1 agonist: inactive; RGS4 inh: inactive; KAT2A inh: inactive; GLP1R inv ag: 10µM; GLP1R ag: inactive; GLP1R cytotox: inactive

What do the screens show for `Cc1cccc(C)c1OCC(O)CN1CCc2ccccc2C1` (stereo not given)?
PTHR1 agonist: inactive; RGS4 inh: inactive; GLP1R inv ag: 10µM; GLP1R ag: inactive; GLP1R cytotox: inactive

Results for O=C(CSc1cn(CCNC(=O)c2ccccc2F)c2ccccc12)Nc1ccc(F)cc1 ?
PTHR1 agonist: inactive; RGS4 inh: inactive; KAT2A inh: inactive; GLP1R inv ag: inconclusive; GLP1R ag: inactive; GLP1R cytotox: inactive

What do the screens show for `CN(CCOc1ccccc1)CC(O)COc1ccccc1` (stereo not given)?
PTHR1 agonist: inactive; RGS4 inh: inactive; KAT2A inh: inactive; GLP1R inv ag: inconclusive; GLP1R ag: inactive; GLP1R cytotox: inactive

What do the screens show for `COc1cc2c(cc1NC(=O)C(c1ccccc1)c1ccccc1)CCCC2`?
PTHR1 agonist: inactive; RGS4 inh: inactive; KAT2A inh: inactive; GLP1R inv ag: 2.8µM; GLP1R ag: inactive; GLP1R cytotox: inactive

How did CCN(CC)c1ccc(/C=C(/C#N)c2nc3ccccc3[nH]2)c(OC(C)C)c1 do in these assays?
PTHR1 agonist: inactive; RGS4 inh: inactive; KAT2A inh: inactive; GLP1R inv ag: 1.8µM; GLP1R ag: inactive; GLP1R cytotox: inactive

How did CC(=O)OCCn1c2nc(=O)[nH]c(=O)c-2nc2cc(C)c(C)cc21 do in these assays?
PTHR1 agonist: inactive; RGS4 inh: inactive; KAT2A inh: inconclusive; GLP1R inv ag: inactive; GLP1R ag: inactive; GLP1R cytotox: inactive

How did C/C(CCc1oc2ccc(Cl)cc2c1-c1ccc(C)o1)=N\O do in these assays?
PTHR1 agonist: inactive; RGS4 inh: inactive; KAT2A inh: inactive; GLP1R inv ag: inconclusive; GLP1R ag: inactive; GLP1R cytotox: inactive

What do the screens show for `CCOC(=O)N1CCN(S(=O)(=O)c2ccc(C(=O)N(CCCN(C)C)c3nc4c(C)c(C)ccc4s3)cc2)CC1`?
PTHR1 agonist: inactive; RGS4 inh: inactive; KAT2A inh: inactive; GLP1R inv ag: inconclusive; GLP1R ag: inactive; GLP1R cytotox: inactive

How did COc1cccc(-c2sc3ccc(OC)cc3c2-c2cnc(N3CCOCC3)nc2)c1 do in these assays?
PTHR1 agonist: inactive; GLP1R inv ag: inconclusive; GLP1R ag: inactive; GLP1R cytotox: inactive

How did Cn1c(-c2ccsc2)c(-c2cccs2)c2cc(Br)ccc21 do in these assays?
PTHR1 agonist: inactive; RGS4 inh: inactive; KAT2A inh: 20µM; GLP1R inv ag: inconclusive; GLP1R ag: inactive; GLP1R cytotox: inactive

Results for Oc1ccc(Cl)c2cccnc12 ?
PTHR1 agonist: inactive; RGS4 inh: inactive; KAT2A inh: inconclusive; GLP1R inv ag: 10µM; GLP1R ag: inactive; GLP1R cytotox: inactive

What do the screens show for `CCn1c(COc2ccccc2OC)nc2ccccc21`?
PTHR1 agonist: inactive; RGS4 inh: inactive; KAT2A inh: inactive; GLP1R inv ag: inactive; GLP1R ag: inactive; GLP1R cytotox: inactive

Results for O=c1nc2ccccc2c2n1C[C@H](CN1CCN(c3ccccc3)CC1)N2 ?
RGS4 inh: inactive; KAT2A inh: inactive

Results for CCCCCc1ccc(OCCCC[n+]2ccccc2)c(CCCCC)c1 ?
PTHR1 agonist: inactive; RGS4 inh: inactive; KAT2A inh: inactive; GLP1R inv ag: 6.3µM; GLP1R ag: inactive; GLP1R cytotox: inconclusive

How did O=C(Nc1cc(C(F)(F)F)ccc1Cl)C(NCc1ccccc1)c1ccccc1 (stereo not given) do in these assays?
PTHR1 agonist: inactive; RGS4 inh: inactive; KAT2A inh: inactive; GLP1R inv ag: 3.5µM; GLP1R ag: inactive; GLP1R cytotox: inactive

Results for COc1ccc(S(=O)(=O)N2CCc3ccccc32)cc1C(=O)Nc1cccnc1 ?
PTHR1 agonist: inactive; RGS4 inh: inactive; KAT2A inh: inactive; GLP1R inv ag: inactive; GLP1R ag: 10µM; GLP1R cytotox: inactive

How did O=C(Nc1ccc([N+](=O)[O-])cc1)C(=O)Nc1cccc(C(=O)O)c1 do in these assays?
PTHR1 agonist: inactive; RGS4 inh: inactive; KAT2A inh: inactive; GLP1R inv ag: 1.12µM; GLP1R ag: inactive; GLP1R cytotox: inactive

What do the screens show for `CCCCCOC(=O)c1ccc(NC(=O)c2cccc(NC(=O)c3ccccc3C(=O)O)c2)cc1`?
PTHR1 agonist: inactive; RGS4 inh: inactive; KAT2A inh: inactive; GLP1R inv ag: 7.08µM; GLP1R ag: inactive; GLP1R cytotox: inactive

How did CN(C)CCCNc1oc(-c2ccccc2Cl)nc1S(=O)(=O)c1ccc(F)cc1 do in these assays?
PTHR1 agonist: inactive; RGS4 inh: inactive; KAT2A inh: inactive; GLP1R inv ag: inconclusive; GLP1R ag: inactive; GLP1R cytotox: inactive

Results for CC[C@H](C)[C@H](NC(=O)[C@H](C)NC(=O)[C@H](Cc1cnc[nH]1)NC(=O)[C@@H]1CCCN1C(=O)CNC(=O)[C@H](CC(C)C)NC(=O)[C@H](CC(C)C)NC(=O)[C@H](Cc1ccc(O)cc1)NC(=O)CNC(=O)[C@H](C)NC(=O)[C@H](CO)NC(=O)[C@H](CC(N)=O)NC(=O)[C@H](CC(C)C)NC(=O)[C@@H](NC(=O)[C@H](Cc1c[nH]c2ccccc12)NC(=O)CN)[C@@H](C)O)C(=O)O ?
KAT2A inh: inactive

How did CCc1ccc(NC(=S)NC(=O)c2c(-c3ccccc3Cl)noc2C)cc1 do in these assays?
PTHR1 agonist: inactive; RGS4 inh: inactive; KAT2A inh: inactive; GLP1R inv ag: 10µM; GLP1R ag: inactive; GLP1R cytotox: inactive

How did Cc1nc(-c2ccccc2)sc1C(=O)O do in these assays?
PTHR1 agonist: inactive; RGS4 inh: inactive; KAT2A inh: inactive; GLP1R inv ag: inactive; GLP1R ag: inactive; GLP1R cytotox: inactive

Results for CCOc1ccc(NC(=S)N2CCCN(Cc3cccc(Cl)c3)C2)cc1 ?
PTHR1 agonist: inactive; RGS4 inh: inactive; KAT2A inh: inactive; GLP1R inv ag: inconclusive; GLP1R ag: inactive; GLP1R cytotox: inactive
